From PubChem BioAssay (EPA / NIEHS)
Activity calls are given as the source filed them. Rule for the calls: active = hit-call score of the fitted dose curve at least 0.9, where 1 is the maximum; inactive = score below 0.9.

Tests used:
Settings in all cases: mRNA level, 48 h; actives raise or lower the signal
[1] = read-out: Interleukin 6 Receptor (IL6R), IL6R (gene 3570); experiment: LTEA_HepaRG_IL6R: Life Technologies and Expression Analysis (LTEA) Assay for Interleukin 6 Receptor (IL6R) using HepaRG (AID 2283510)
Summary of the method: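 HepaRG, 48 h exposure, 8-pt half-log series, top 100 uM, 0.5% DMSO vehicle, duplicates. Read-out: TaqMan qRT-PCR of IL6R transcript, housekeeping-gene normalized. Gain or loss fitted relative to DMSO baseline.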

[2] = read-out: Potassium channel subfamily K member 1 (KCNK1), KCNK1 (gene 3775); experiment: LTEA_HepaRG_KCNK1: Life Technologies and Expression Analysis (LTEA) Assay for Potassium channel subfamily K member 1 (KCNK1) using HepaRG (AID 2283511)
Summary of the method: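 KCNK1 transcript measured by TaqMan qRT-PCR against three housekeeping genes, after HepaRG cells were treated 48 h with eight half-log concentrations (top 100 uM, 0.5% DMSO). Curves fitted bidirectionally relative to vehicle.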

[3] = read-out: Keratin 19 (KRT19), KRT19 (gene 3880); experiment: LTEA_HepaRG_KRT19: Life Technologies and Expression Analysis (LTEA) Assay for Keratin 19 (KRT19) using HepaRG (AID 2283512)
Summary of the method: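 Differentiated HepaRG cells in serum-free induction medium, exposed 48 h in duplicate to 8 half-log concentrations up to 100 uM in 0.5% DMSO. KRT19 mRNA by qRT-PCR, normalized to ACTB, GAPDH, POLR2A; bidirectional fit vs DMSO.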

[4] = read-out: JUN Transcription Factor, JUN (gene 3725); experiment: LTEA_HepaRG_JUN: Life Technologies and Expression Analysis (LTEA) Assay for JUN Transcription Factor using HepaRG (AID 2283513)
Summary of the method: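 HepaRG, 48 h exposure, 8-pt half-log series top 100 uM, 0.5% DMSO, duplicate. JUN mRNA by qRT-PCR (Fluidigm), housekeeping-normalized (ACTB/GAPDH/POLR2A); bidirectional curve fit vs DMSO baseline.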

[5] = read-out: Lipase C (LIPC), LIPC (gene 3990); experiment: LTEA_HepaRG_LIPC: Life Technologies and Expression Analysis (LTEA) Assay for Lipase C (LIPC) using HepaRG (AID 2283514)
Summary of the method: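 LIPC expression was quantified by qRT-PCR against three housekeeping genes (ACTB, GAPDH, POLR2A). Differentiated human HepaRG cells received eight half-log doses (top 100 uM, 0.5% DMSO) in duplicate for 48 h; fitting bidirectional relative to DMSO.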

[6] = read-out: Lipoprotein lipase (LPL), LPL (gene 4023); experiment: LTEA_HepaRG_LPL: Life Technologies and Expression Analysis (LTEA) Assay for Lipoprotein lipase (LPL) using HepaRG (AID 2283515)
Summary of the method: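 LPL transcript levels quantified by TaqMan qRT-PCR against three housekeeping genes after 48 h chemical treatment of HepaRG cells. Eight-point half-log series from 100 uM in 0.5% DMSO, tested in duplicate; bidirectional fitting versus vehicle.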

[7] = read-out: MicroRNA 122 (MIR122), gene 406906; experiment: LTEA_HepaRG_MIR122: Life Technologies and Expression Analysis (LTEA) Assay for MicroRNA 122 (MIR122) using HepaRG (AID 2283516); note: the transcript read is the microRNA miR-122
Summary of the method: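 qRT-PCR read-out (TaqMan, Fluidigm array), normalized to three housekeeping genes; HepaRG cells dosed 48 h at 8 concentrations up to 100 uM in 0.5% DMSO, duplicate; gain or loss fitted against DMSO baseline.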

[8] = read-out: matrix metalloproteinase-10 (MMP10), MMP10 (gene 4319); experiment: LTEA_HepaRG_MMP10: Life Technologies and Expression Analysis (LTEA) Assay for matrix metalloproteinase-10 (MMP10) using HepaRG (AID 2283517)
Summary of the method: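 Expression measured by TaqMan qRT-PCR with ACTB/GAPDH/POLR2A normalisation after 48 h chemical exposure of HepaRG cells. Eight half-log concentrations, top 100 uM, 0.5% DMSO vehicle, duplicates; gain or loss fitted against vehicle.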

MYC, MYC (gene 4609) = experiment: LTEA_HepaRG_MYC: Life Technologies and Expression Analysis (LTEA) Assay for MYC using HepaRG (AID 2283518)
Summary of the method: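 Differentiated HepaRG cells exposed 48 h in serum-free induction medium to 8 concentrations (top 100 uM, half-log steps; 0.5% DMSO), duplicate. MYC mRNA measured by Fluidigm qRT-PCR, normalized to ACTB, GAPDH, POLR2A; bidirectional fit versus DMSO.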

[9] = read-out: matrix metalloproteinase-3 (MMP3), MMP3 (gene 4314); experiment: LTEA_HepaRG_MMP3: Life Technologies and Expression Analysis (LTEA) Assay for matrix metalloproteinase-3 (MMP3) using HepaRG (AID 2283519)
Summary of the method: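 Fluidigm-based TaqMan qRT-PCR, normalized to ACTB, GAPDH and POLR2A and fitted bidirectionally versus 0.5% DMSO, measured transcript levels. Treatment: duplicate 48 h exposures of HepaRG cells, ~100,000/well, to eight half-log concentrations topping at 100 uM.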

[10] = read-out: Paternally Expressed 10 (PEG10), PEG10 (gene 23089); experiment: LTEA_HepaRG_PEG10: Life Technologies and Expression Analysis (LTEA) Assay for Paternally Expressed 10 (PEG10) using HepaRG (AID 2283520)
Summary of the method: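 qRT-PCR read-out: PEG10 mRNA normalised to three housekeeping genes, fitted bidirectionally against 0.5% DMSO vehicle. HepaRG cells received test chemicals for 48 h in serum-free induction medium, 8 points, top 100 uM, half-log steps.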

[11] = read-out: Protein phosphatase 2A (PPP2R4), PTPA (gene 5524); experiment: LTEA_HepaRG_PPP2R4: Life Technologies and Expression Analysis (LTEA) Assay for Protein phosphatase 2A (PPP2R4) using HepaRG (AID 2283522)
Summary of the method: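 HepaRG, 48 h exposure, 8-pt half-log series from 100 uM, 0.5% DMSO vehicle, duplicates. Readout: PPP2R4 mRNA, Fluidigm qRT-PCR, housekeeping-normalized. Bidirectional curve fit vs DMSO baseline.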

[12] = read-out: Phosphatase and tensin (PTEN), PTEN (gene 5728); experiment: LTEA_HepaRG_PTEN: Life Technologies and Expression Analysis (LTEA) Assay for Phosphatase and tensin (PTEN) using HepaRG (AID 2283523)
Summary of the method: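 Read-out: TaqMan qRT-PCR of PTEN transcript, normalized to three housekeeping genes, fitted in both directions against 0.5% DMSO. Differentiated human HepaRG cultures received chemicals for 48 h, eight-point half-log series topping at 100 uM.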

[13] = read-out: solute carrier (SLC22A1), SLC22A1 (gene 6580); experiment: LTEA_HepaRG_SLC22A1: Life Technologies and Expression Analysis (LTEA) Assay for solute carrier (SLC22A1) using HepaRG (AID 2283524)
Summary of the method: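 Transcript level of SLC22A1 quantified by qRT-PCR (normalized to three housekeeping genes) after 48 h chemical exposure of HepaRG cells, eight concentrations up to 100 µM, half-log steps, 0.5% DMSO vehicle. Gain or loss relative to DMSO fitted bidirectionally.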

[14] = read-out: Pyruvate Dehydrogenase Kinase 4 (PDK4), PDK4 (gene 5166); experiment: LTEA_HepaRG_PDK4: Life Technologies and Expression Analysis (LTEA) Assay for Pyruvate Dehydrogenase Kinase 4 (PDK4) using HepaRG (AID 2283525)
Summary of the method: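 Readout is qRT-PCR of PDK4 transcript, normalized to three housekeeping genes, with bidirectional fitting against 0.5% DMSO vehicle. Differentiated HepaRG cells were treated 48 h in serum-free induction medium, duplicate wells, eight-point half-log series topping at 100 uM.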

[15] = read-out: NAD(P)H dehydrogenase [quinone] 1 (NQO1), NQO1 (gene 1728); experiment: LTEA_HepaRG_NQO1: Life Technologies and Expression Analysis (LTEA) Assay for NAD(P)H dehydrogenase [quinone] 1 (NQO1) using HepaRG (AID 2283526)
Summary of the method: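 qRT-PCR read-out (Fluidigm TaqMan), normalized to three housekeeping genes, after 48 h chemical exposure of HepaRG cells. Concentrations: eight points, top 100 uM, half-log steps, 0.5% DMSO vehicle. Gain or loss of signal fitted relative to DMSO.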

[16] = read-out: Nuclear factor erythroid 2-related factor 2 (Homo sapiens) (UniProt Q16236); experiment: LTEA_HepaRG_NFE2L2: Life Technologies and Expression Analysis (LTEA) Assay for Nuclear factor erythroid 2-related factor 2 (NFE2L2) Transcription Factor using HepaRG (AID 2283527);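 note: TaqMan qRT-PCR transcript level normalised to ACTB GAPDH and POLR2A housekeeping genes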
Summary of the method: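 NFE2L2 transcript level was read by qRT-PCR (housekeeping ACTB/GAPDH/POLR2A normalisation) after 48 h chemical treatment of HepaRG in serum-free induction medium. Duplicate 8-point half-log curves, top 100 uM, 0.5% DMSO vehicle; up- or down-regulation fitted against vehicle.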

[17] = read-out: succinate dehydrogenase complex iron sulfur subunit B (SDHB), SDHB (gene 6390); experiment: LTEA_HepaRG_SDHB: Life Technologies and Expression Analysis (LTEA) Assay for succinate dehydrogenase complex iron sulfur subunit B (SDHB) using HepaRG (AID 2283528)
Summary of the method: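 A human HepaRG culture in serum-free induction medium received test chemicals for 48 h over an eight-point range capped at 100 uM. SDHB expression change was quantified by qRT-PCR.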

[18] = read-out: Signal transducer and activator of transcription 3 (Homo sapiens) (UniProt P40763); experiment: LTEA_HepaRG_STAT3: Life Technologies and Expression Analysis (LTEA) Assay for Signal transducer and activator of transcription (STAT3) using HepaRG (AID 2283529)
Summary of the method: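 STAT3 transcript quantified by qRT-PCR against three housekeeping genes (ACTB, GAPDH, POLR2A), fitted both directions relative to DMSO. HepaRG cultures exposed 48 h to eight half-log concentrations, top 100 uM, 0.5% DMSO, serum-free induction medium.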

[19] = read-out: solute carrier (SLCO1B1), SLCO1B1 (gene 10599); experiment: LTEA_HepaRG_SLCO1B1: Life Technologies and Expression Analysis (LTEA) Assay for solute carrier (SLCO1B1) using HepaRG (AID 2283530)
Summary of the method: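 Differentiated human HepaRG cells were exposed for 48 h in serum-free induction medium to eight half-log concentrations, top 100 uM, in 0.5% DMSO. SLCO1B1 mRNA was measured by qRT-PCR, normalized to ACTB, GAPDH and POLR2A, and fitted bidirectionally against DMSO.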

Measured: outcome

Chain of Nuclear factor erythroid 2-related factor 2 (Homo sapiens) (Q16236 whole entry, looked up): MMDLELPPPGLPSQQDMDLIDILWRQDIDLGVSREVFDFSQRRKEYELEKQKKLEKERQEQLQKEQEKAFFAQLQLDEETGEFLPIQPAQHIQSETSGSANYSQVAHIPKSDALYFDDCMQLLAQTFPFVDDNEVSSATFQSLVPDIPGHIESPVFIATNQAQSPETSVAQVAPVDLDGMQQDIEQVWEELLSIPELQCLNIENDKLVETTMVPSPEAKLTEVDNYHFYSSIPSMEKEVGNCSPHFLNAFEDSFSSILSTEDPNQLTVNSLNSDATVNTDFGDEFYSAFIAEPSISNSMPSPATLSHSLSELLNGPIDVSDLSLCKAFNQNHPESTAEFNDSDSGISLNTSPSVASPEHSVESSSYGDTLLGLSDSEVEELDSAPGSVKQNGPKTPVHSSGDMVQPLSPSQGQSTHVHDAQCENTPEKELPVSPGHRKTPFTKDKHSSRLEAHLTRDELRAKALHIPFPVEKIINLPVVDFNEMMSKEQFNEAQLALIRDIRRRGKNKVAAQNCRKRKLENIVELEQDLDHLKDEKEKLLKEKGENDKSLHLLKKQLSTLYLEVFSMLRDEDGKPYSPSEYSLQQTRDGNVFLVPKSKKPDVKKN
Chain of Signal transducer and activator of transcription 3 (Homo sapiens) (P40763 whole entry, looked up): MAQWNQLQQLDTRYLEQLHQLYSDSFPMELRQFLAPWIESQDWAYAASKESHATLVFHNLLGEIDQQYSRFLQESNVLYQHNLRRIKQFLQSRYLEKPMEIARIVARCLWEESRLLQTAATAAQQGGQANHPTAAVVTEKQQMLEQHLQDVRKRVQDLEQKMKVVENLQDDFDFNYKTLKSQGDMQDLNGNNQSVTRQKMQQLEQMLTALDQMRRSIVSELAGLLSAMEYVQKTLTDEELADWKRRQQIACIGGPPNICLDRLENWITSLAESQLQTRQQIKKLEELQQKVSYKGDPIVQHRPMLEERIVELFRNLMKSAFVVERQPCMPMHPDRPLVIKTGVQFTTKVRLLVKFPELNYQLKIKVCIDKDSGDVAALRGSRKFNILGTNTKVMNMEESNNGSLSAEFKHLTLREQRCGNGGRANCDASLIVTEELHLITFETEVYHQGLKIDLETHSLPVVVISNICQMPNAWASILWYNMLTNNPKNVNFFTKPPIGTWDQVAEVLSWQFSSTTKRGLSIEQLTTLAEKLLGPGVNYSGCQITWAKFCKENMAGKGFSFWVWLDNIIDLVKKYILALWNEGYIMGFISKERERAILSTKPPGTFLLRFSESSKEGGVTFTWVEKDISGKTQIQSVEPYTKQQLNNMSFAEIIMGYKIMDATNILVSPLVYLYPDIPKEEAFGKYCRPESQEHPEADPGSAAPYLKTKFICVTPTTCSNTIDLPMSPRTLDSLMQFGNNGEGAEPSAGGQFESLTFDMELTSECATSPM

CS(=O)(=O)OCCCCOS(C)(=O)=O
inactive: all assays above
